FBPA coupling cs – qHTS Assay for Inhibitors of Fructose-1,6-bisphosphate Aldolase from Giardia Lamblia: Coupling assay counterscreen | activity change, negative = inhibition, % at 58.2 µM, hits read low | coupling enzyme system counterscreen, AmpLite Red fluorescence | 0.67% of 290,000 active; in the data active = activity change below about -30%
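Fluorescence at 525 nm excitation and 598 nm emission measured inhibition of the coupled detection system without aldolase. Compounds (at 57.5 uM final) were preincubated 10 min at room temperature with coupling enzyme reagent before a 20 min substrate/AmpLite Red step.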
rTrxR1 inhibitor – qHTS Assay for Inhibitors of Mammalian Selenoprotein Thioredoxin Reductase 1 (TrxR1): qHTS | Thioredoxin reductase 1, cytoplasmic (Rattus norvegicus), O89049 | recombinant rTrxR1, NADPH fluorescence consumption, selenite substrate | Potency, µM (series often up to 114 µM), actives largely listed as inhibitors | 1% of 390,000 active | AID 588453, 2011; also: nearly all actives have a fitted effect of over 65% in size
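Rat TrxR1 (90 nM in the dispensed reagent) was pre-reduced with 400 uM NADPH for 5 min at room temperature, then incubated with compound for 15 min. After 400 uM selenite was added, NADPH fluorescence (Ex 340/Em 450 nm) was followed for 8 min.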
TrxR1 substrate – qHTS Assay for Substrates of Mammalian Selenoprotein Thioredoxin Reductase 1 (TrxR1): qHTS. purified TrxR1 substrate turnover, NADPH consumption readout. 0.01% of 390,000 active. Thioredoxin reductase 1, cytoplasmic (Rattus norvegicus), O89049. AID 588456, 2011. Potency, µM (series often up to 114 µM); also: nearly all actives have a fitted effect of over 50% in size
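Rat TrxR1, dispensed at 90 nM, was prereduced with 400 uM NADPH (final) for 5 min at ~22 deg C, then incubated with compound 15 min before 400 uM selenite. A first-read NADPH fluorescence drop versus no-compound background flagged substrates.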
GALK inhibitor – qHTS Assay for Inhibitors of Human Galactokinase (GALK); P51570; Purified GALK, Kinase-Glo residual ATP luminescence; Potency, µM (doses to about 57.5 µM), usual class: inhibitors; 0.007% of 270,000 active; AID 1868, 2009
Target sequence (P51570 whole entry, looked up): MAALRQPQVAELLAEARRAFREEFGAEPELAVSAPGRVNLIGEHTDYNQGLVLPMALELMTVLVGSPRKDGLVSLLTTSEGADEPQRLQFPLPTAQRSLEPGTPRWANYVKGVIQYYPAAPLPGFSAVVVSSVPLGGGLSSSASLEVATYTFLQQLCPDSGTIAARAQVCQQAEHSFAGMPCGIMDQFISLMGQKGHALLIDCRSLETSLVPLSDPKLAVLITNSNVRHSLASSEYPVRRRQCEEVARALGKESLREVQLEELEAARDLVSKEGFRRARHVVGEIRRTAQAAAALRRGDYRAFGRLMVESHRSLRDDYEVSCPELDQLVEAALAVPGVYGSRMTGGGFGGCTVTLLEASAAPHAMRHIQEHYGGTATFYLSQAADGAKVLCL
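GALK at 5 nM final was combined with compound, 35 uM ATP and 100 uM galactose in HEPES pH8.0 with MgCl2 and DTT. The reaction ran one hour at room temperature before luminescent ATP detection.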
VP16 counter – VP16 counterscreen qHTS for inhibitors of ROR gamma transcriptional activity; Drosophila S2 Gal4-VP16 UAS-luciferase, luminescence, 20 h; Potency, µM (highest dose often 53.6 µM), hits mostly inhibitors; 3.5% of 310,000 active;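 also: Gal4-VP16 expression switched on by copper sulfate through the metallothionein promoter; nearly all actives have a fitted effect of over 50% in size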
RORg inh – qHTS for inhibitors of ROR gamma transcriptional activity | Potency, µM (doses to about 53.6 µM), hits mostly inhibitors | Nuclear receptor ROR-gamma (Mus musculus), P51450 | Drosophila S2 Gal4-RORgamma UAS-luciferase reporter, 20 h | AID 2551, 2010 | 5.4% of 310,000 active; also: nearly all actives have a fitted effect of over 60% in size
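Luminescence from a UAS-regulated Photinus luciferase reporter in stably transfected Drosophila Schneider cells is measured; decreased signal marks ROR gamma inhibition. Fusion expression is induced by 700 uM copper sulfate for 20 hr.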
Each line names hits and unclear results; the compound was inactive in the other large screens; ! = a repeat was not active. This is a sample that favours compounds with a hit; in the whole collection about 5.9% have one here. Unless noted, calls follow the shape of the dose curve; as a rule, active = well fitted curve in the direction sought with a large enough effect; inconclusive = small, poorly fitted or top-dose-only effect, or another doubt; inactive = no such curve, though single readings can be large; an effect the other way counts as inactive or inconclusive.

Cc1ccc(S(=O)(=O)N2CCCCC2)cc1C(=O)OC(C)C(=O)NCC1CCCCC1 (stereo not given)	none (no result: FBPA coupling cs, GALK inhibitor, VP16 counter, RORg inh)
Cc1cc(C)cc(NC(=O)c2cccc(NC3=NC4CS(=O)(=O)CC4S3)c2)c1 (stereo not given)	none (no result: GALK inhibitor)
CCOc1ccc(C(=O)Nc2c(C(=O)c3ccc(OC)cc3)oc3ccccc23)cc1	none (no result: FBPA coupling cs, GALK inhibitor, VP16 counter, RORg inh)
CCCCOc1ccc(C(O)(CCC)CCN2CCOCC2)cc1 (stereo not given)	rTrxR1 inhibitor inconclusive, RORg inh inconclusive (no result: GALK inhibitor)
CCCC(=O)NC(=S)Nc1cccc(NC(=O)c2ccc(Cl)cc2Cl)c1	VP16 counter inconclusive, RORg inh 10µM
CCC(=O)Nc1cccc2ccccc12	none
C=C(C)CNC(=S)N/N=C/c1ccc([N+](=O)[O-])cc1	VP16 counter 4.5µM, RORg inh 1.1µM
CCN(CC)C(=O)CSc1nc(Cc2ccccc2)nc2ccccc12	none
CC(C)C(=O)NC(=S)/C=C1/N(C)c2ccccc2C1(C)C	VP16 counter 4µM, RORg inh 3.5µM
CCc1ccc(-n2c(=O)c3cccnc3n2CC(=O)NCc2ccc(C)cc2)cc1	none (no result: FBPA coupling cs, GALK inhibitor, VP16 counter, RORg inh)
COc1ccc(-n2c(=S)[nH]c3cc(C(=O)O)ccc3c2=O)cc1	none
CCCCNC(=S)NNC(=O)c1cc(-c2ccncc2)nc2ccccc12	rTrxR1 inhibitor inconclusive, RORg inh 11.2µM (no result: FBPA coupling cs)
C=CCN(CC=C)S(=O)(=O)c1ccc(NC(=S)NC(=O)C2CC2)cc1	rTrxR1 inhibitor inconclusive, VP16 counter inconclusive, RORg inh 11µM
COC(=O)C/C=C\[C@@H](C)[C@H]1C=C[C@H](O)[C@@H](CO)O1	none (no result: rTrxR1 inhibitor, TrxR1 substrate, GALK inhibitor)
CC1CCc2c(C(=O)Nc3ccccn3)csc2C1 (stereo not given)	none
CCOC(=O)c1cccc(NC(=O)CCn2nc(C)c3c(C)n(-c4ccccc4)nc3c2=O)c1	none (no result: FBPA coupling cs, GALK inhibitor, VP16 counter, RORg inh)
CSc1cccc(NC(=S)N(CCCN2CCCC2)Cc2cccn2Cc2ccc(Cl)cc2)c1	RORg inh 12.6µM
Cc1n[nH]c(C)c1Cc1c(F)cccc1Cl	RORg inh 16µM (no result: GALK inhibitor)
N#CCc1ccc(NC(=O)/C=C/c2ccc([N+](=O)[O-])o2)cc1	rTrxR1 inhibitor 16µM
Cc1ccc(Cn2c(N/N=C/c3ccncc3)nc3c2c(=O)n(C)c(=O)n3C)cc1	VP16 counter 10µM
CC1=C(C#N)C(C(F)(F)F)(C(F)(F)F)N=C(c2ccco2)N1	none
CC(=O)OCCn1c2nc(=O)[nH]c(=O)c-2nc2cc(C)c(C)cc21	none
CCc1nc(C)cn1S(=O)(=O)c1ccc([N+](=O)[O-])cc1	none
Cc1ccc(C(=O)NCCc2cccs2)cc1	VP16 counter 5.6µM, RORg inh inconclusive
Cc1ccc(-n2c(SCC(=O)N3CCOCC3)nc(O)cc2=O)cc1	none (no result: FBPA coupling cs)
CCN(C(=O)c1ccc2c(SCC(=O)O)c3c(nc2c1)CCC3)c1cc(Cl)ccc1OC	none (no result: FBPA coupling cs)
O=c1c2ccccc2nnn1Cc1ccccn1	none
COc1ccc(C(=O)NC(=S)Nc2ccc(S(=O)(=O)Nc3cc(OC)ncn3)cc2)cc1	rTrxR1 inhibitor 44.7µM, RORg inh inconclusive
COC(=O)C1=C(C)N(c2ccc(S(N)(=O)=O)cc2)C(=O)C1	rTrxR1 inhibitor inconclusive
C=CCNC(=O)c1ccc(-c2ccc([N+](=O)[O-])cc2)o1	rTrxR1 inhibitor 10µM
CC(C)C(=O)NC(c1cccc([N+](=O)[O-])c1)c1ccc2cccnc2c1O (stereo not given)	VP16 counter 2.51µM, RORg inh 2.82µM
CCCc1ncc(C(O)(c2ccccc2)c2ccc(C)cc2)n1C (stereo not given)	RORg inh inconclusive
O=C(CNc1ccc(Br)cc1)NNC1=NCCC1	VP16 counter 7.1µM, RORg inh 5.6µM (no result: GALK inhibitor)
C=CCN(CC=C)C(=S)NC(=O)c1ccc(OC)c(Br)c1	VP16 counter 0.708µM, RORg inh 0.282µM
Cc1cccc(C)c1NC(=S)N(CCc1ccncc1)C(C)C	none
COc1cc2c(cc1OC)CN(C(=S)NC(=O)c1ccccc1)CC2	VP16 counter 3.16µM, RORg inh 5.62µM
Cc1cc(/C=C2\SC(=S)NC2=O)c(C)n1-c1cccc(O)c1	none
Cc1cccnc1NC(=O)Nc1cccc(Cl)c1	none
COc1ccc(OCC(=O)Nc2c(C(=O)N3CCN(C)CC3)oc3ccccc23)cc1	none (no result: FBPA coupling cs)
C/C(=N\NC(=O)c1ccc([N+](=O)[O-])cc1)c1cc2ccccc2oc1=O	rTrxR1 inhibitor inconclusive, VP16 counter inconclusive, RORg inh 16µM
Cc1cccc(NC(=S)NCc2ccco2)c1C	VP16 counter 11µM, RORg inh 7.9µM
S=C(Nc1cccc(Cl)c1)N(CCCN1CCCC1)Cc1cccn1Cc1ccc(Cl)cc1	VP16 counter inconclusive, RORg inh 17.8µM
COc1ccc(C(=O)c2cccc(C(=O)c3ccc(OC)c(C)c3)c2)cc1C	none
CC1(C)Nc2ccc(O)cc2-c2c1ssc2=S	VP16 counter inconclusive, RORg inh 8.9µM
Cc1[nH][nH]c(=O)c1C(c1ccc(-c2ccc(Cl)c(C(=O)O)c2)o1)c1c(C)[nH][nH]c1=O	FBPA coupling cs -48.4, GALK inhibitor inconclusive
COC(=O)CC(NC(=S)NC(=O)c1ccccc1)c1ccc(Br)cc1 (stereo not given)	rTrxR1 inhibitor inconclusive, VP16 counter inconclusive, RORg inh 12.6µM
Cc1ccc(S(=O)(=O)/N=C(\N)Nc2nc(C)c3cc(C)c(C)cc3n2)cc1	none
O=C(O)/C=C/C(=O)Nc1ccccc1SC(F)(F)F	rTrxR1 inhibitor 35µM, VP16 counter 10µM
Clc1ccc(Nc2nc(C3CC3)cs2)cc1	rTrxR1 inhibitor inconclusive
CS(=O)(=O)c1nc(-c2ccccc2)cc(-c2ccccc2)c1C#N	rTrxR1 inhibitor inconclusive, VP16 counter inconclusive, RORg inh 10µM
COc1ccc(C(=O)Oc2ccc(/C=N/O)cc2)cc1	VP16 counter 11.2µM, RORg inh 11.2µM
C/C(=N\NC(=O)C1CC1)c1ccccc1O	VP16 counter 6.3µM, RORg inh 1µM
O=C1C(NS(=O)(=O)c2ccc(Br)cc2)=C(N2CCCCC2)C(=O)c2ccccc21	VP16 counter inconclusive
COc1ccc(/C=C/C(=O)NC(=S)NNC(=O)Cc2cccs2)cc1	VP16 counter inconclusive, RORg inh 11µM
O=C(COC(=O)/C=C/c1ccco1)NCc1ccc(Cl)cc1	rTrxR1 inhibitor 79.4µM (no result: FBPA coupling cs, GALK inhibitor, VP16 counter, RORg inh)
C=C(C)C(=O)N1CC2(CC(c3cccc(NC(=O)/C=C\C=C/C)c3)=NO2)C[C@H]1C(N)=O (stereo not given in full)	rTrxR1 inhibitor 20µM
Cc1cccn2c(=O)c(C(=O)NC(C)c3ccccc3)c(O)nc12 (stereo not given)	none (no result: FBPA coupling cs, GALK inhibitor, VP16 counter, RORg inh)
COc1ccccc1CNC(=O)COC(=O)c1ccc(NC(N)=O)cc1	none
